{"source": "PubChem BioAssay (NCATS)", "note": "Inconclusive results are not listed. Active and inactive are the calls of the source. The call rests on the fitted dose curve. Potency means the concentration at half of the fitted maximal effect.", "data": [{"assay": "Primary qHTS to identify inhibitors of SARS-CoV-2 cell entry (AID 1645846); further: nearly all actives have a fitted effect of over 45% in size", "settings": "SARS-CoV-2 pseudovirus cell entry assay, luminescence; activity change, negative = inhibition: at 57.1 µM (top of the series) unless noted", "outline": "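Using luciferase-reporting pseudoviruses carrying Wuhan-Hu-1 spike, the screen tracks entry into stably ACE2-expressing cells over 48 hr. Activity is expressed relative to spike particles versus particles lacking any fusion protein.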", "units": {"activity change, negative = inhibition": "%"}, "values": [{"smiles": "COc1ccc([C@@H](O)[C@@H](C)Oc2ccc([C@H]3O[C@H](c4ccc(O[C@H](C)[C@H](O)c5ccc(OC)c(OC)c5)c(OC)c4)[C@H](C)[C@H]3C)cc2OC)cc1OC", "activity change, negative = inhibition": -95.6}, {"smiles": "CCCCc1nc2cc(/C=C/C(=O)NO)ccc2n1CCN(CC)CC", "Potency": "inactive"}, {"smiles": "C[C@H](NC(=O)CCC(F)(F)F)C(=O)N[C@@H]1C(=O)N(CCO)c2ncccc2-c2ccccc21", "activity change, negative = inhibition": -2.66}, {"smiles": "COc1nnc2ccc(N3CCC(c4ccc(OCCN5CCN(C)C(=O)[C@H]5C)cc4)CC3)nn12", "Potency": "inactive"}, {"smiles": "Cc1[nH]c2ccccc2c1CCNCc1ccc(/C=C/C(=O)NO)cc1", "Potency": "inactive"}, {"smiles": "CNC(=O)Cn1cc(-c2ccc3c(c2)C(F)CC32NC(=O)N(CC(=O)N(Cc3ccc(F)cc3)C(C)C(F)(F)F)C2=O)cn1", "note": "(centres undefined)", "activity change, negative = inhibition": -52.5}, {"smiles": "C[C@@H]1CC(=O)Nc2cccc(-c3cnn(C(C)(C)C)c3)c2N1", "activity change, negative = inhibition": -17.2}, {"smiles": "COc1cc([C@@H]2c3cc4c(cc3[C@@H](O[C@@H]3O[C@@H]5CO[C@@H](c6cccs6)O[C@H]5[C@H](O)[C@H]3O)[C@H]3COC(=O)[C@H]23)OCO4)cc(OC)c1O", "activity change, negative = inhibition": -96.2}, {"smiles": "CN(C)CCOc1ccc(-c2nc(-c3ccc4c(c3)CC/C4=N\\O)c(-c3ccncc3)[nH]2)cc1", "Potency": "12.6 µM (active)"}, {"smiles": "CN(C)C/C=C/C(=O)Nc1ccc(C(=O)Nc2cccc(Nc3ncc(Cl)c(-c4c[nH]c5ccccc45)n3)c2)cc1", "Potency": "1 µM (active)"}, {"smiles": "COC(C)(C)CCn1nc(Nc2c(C)cccc2C)c2cnc(Nc3ccc(OCCN4CCCC4)c(F)c3)nc21", "Potency": "11.2 µM (active)"}, {"smiles": "Cc1cc(CS(=O)(=O)c2ccccc2)cc(OCc2ccc(CN3CCC[C@@H]3CO)cc2)c1", "Potency": "12.6 µM (active)"}, {"smiles": "CCNC(=O)Nc1ccc(-c2nc3c(c(N4CCOC[C@@H]4C)n2)CCN(C2COC2)C3)cc1", "Potency": "10 µM (active)"}, {"smiles": "CNC(=O)c1cccc2cc(Oc3ccnc4cc(OCC5(N)CC5)c(OC)cc34)ccc12", "activity change, negative = inhibition": -98.2}, {"smiles": "Cc1ccc(NS(=O)(=O)c2cccc(C#N)c2)c2[nH]cc(C#N)c12", "activity change, negative = inhibition": -10.5}, {"smiles": "COc1cc(OCc2cccc(-c3ccccc3)c2C)cc(OC)c1CN1CCCC[C@H]1C(=O)O", "activity change, negative = inhibition": -88.4}, {"smiles": "CCOC(=O)CCNc1cc(N2CCc3ccccc3CC2)nc(-c2ccccn2)n1", "activity change, negative = inhibition": -97.3}, {"smiles": "NS(=O)(=O)OC[C@@H]1C[C@@H](n2ccc3c(N[C@H]4CCc5ccccc54)ncnc32)C[C@@H]1O", "activity change, negative = inhibition": -87.9}, {"smiles": "COc1cc(N2CCN(C(C)=O)CC2)ccc1Nc1ncc(Cl)c(Nc2ccc(N3CCN(C(C)=O)CC3)cc2OC)n1", "activity change, negative = inhibition": -12.2}, {"smiles": "COc1ccc2[nH]c(S(=O)Cc3ncc(C)c(OC)c3C)nc2c1", "note": "(centres undefined)", "activity change, negative = inhibition": -98.9}, {"smiles": "NC(=O)c1ccc2nc(-c3ccc(C4(N)CCC4)cc3)c(-c3ccccc3)n2n1", "Potency": "25.1 µM (active)"}, {"smiles": "CC#CC(=O)N1CC[C@@H](n2c(=O)n(-c3ccc(Oc4ccccc4)cc3)c3c(N)ncnc32)C1", "activity change, negative = inhibition": -99}, {"smiles": "COc1ccc(S(=O)(=O)Nc2cc(-c3csc(C#N)c3)ccc2C)cc1", "activity change, negative = inhibition": -92}, {"smiles": "N[C@@H]1CN(c2c(F)cc3c(=O)c(C(=O)O)cn([C@@H]4C[C@@H]4F)c3c2Cl)CC12CC2", "activity change, negative = inhibition": -5.2}, {"smiles": "COc1ccc(N2C(=O)N(c3c(C)cccc3Cl)Cc3cnc(Nc4ccc(C5CCN(C)CC5)cc4OC)nc32)nc1", "Potency": "35.5 µM (active)"}, {"smiles": "Fc1ccc2[nH]ccc2c1-c1nc(N2CCOCC2)c2sc(CN3CCN(CC4CC4)CC3)cc2n1", "Potency": "31.6 µM (active)"}, {"smiles": "CC[C@H](C)[C@@H]([C@@H](CC(=O)N1CCC[C@H]1[C@H](OC)[C@@H](C)C(=O)N[C@@H](Cc1ccccc1)c1nccs1)OC)N(C)C(=O)[C@@H](NC(=O)[C@H](C(C)C)N(C)C)C(C)C", "activity change, negative = inhibition": -79.3}, {"smiles": "C=CC(=O)Nc1ccc(F)c(-c2ncnc3[nH]cc(C(=O)OCC)c23)c1", "Potency": "inactive"}, {"smiles": "CN(Cc1ccc(/C=C/C(=O)NO)cc1)CC12CC3CC(CC(C3)C1)C2", "Potency": "5.01 µM (active)"}, {"smiles": "O=C(NO)c1cnc(N2C[C@H]3C[C@@H]2CN3c2cc(C(F)(F)F)ccn2)nc1", "Potency": "inactive"}, {"smiles": "O=C(NC[C@H](O)CN1CCc2ccccc2C1)c1ccnc(NC2CCC2)c1", "activity change, negative = inhibition": 4.47}, {"smiles": "Cc1c(NC(=O)c2cc(C(N)=O)nc3cc(F)ccc23)c(C(F)(F)F)nn1Cc1ccc(C#N)cc1", "activity change, negative = inhibition": -65.9}, {"smiles": "C[C@@H]1COCCN1c1cc(C2(S(C)(=N)=O)CC2)nc(-c2ccnc3[nH]ccc23)n1", "note": "(some centres undefined)", "Potency": "10 µM (active)"}, {"smiles": "CN(C)C/C=C/C(=O)Nc1cccc(C(=O)Nc2cccc(Nc3ncc(Cl)c(-c4c[nH]c5ccccc45)n3)c2)c1", "Potency": "3.16 µM (active)"}]}]}
